Test results: PubChem BioAssay (Tox21)
Results filed as inconclusive are left out. Entries that show only a call come without a potency. The source made the active and inactive calls. The call rests on the fitted dose curve; in most records, active means well fitted inhibition curve with a large enough effect in the signal ratio in the repeat runs (not every such curve was filed as active); inconclusive means weak or mixed curves, or effect the other way; inactive means no such curve, though single readings can be large or run the other way; the % refers to the signal ratio.

Each compound was assayed against Glucocorticoid receptor (Homo sapiens) (UniProt P04150) (assay: qHTS assay to identify small molecule antagonists of the glucocorticoid receptor (GR) signaling pathway (AID 720692)). Conditions: GR-bla HeLa, beta-lactamase FRET ratio, dexamethasone-stimulated, 18 h; series mostly up to 58.5 µM.
Sequence of Glucocorticoid receptor (Homo sapiens) (P04150 whole entry, looked up): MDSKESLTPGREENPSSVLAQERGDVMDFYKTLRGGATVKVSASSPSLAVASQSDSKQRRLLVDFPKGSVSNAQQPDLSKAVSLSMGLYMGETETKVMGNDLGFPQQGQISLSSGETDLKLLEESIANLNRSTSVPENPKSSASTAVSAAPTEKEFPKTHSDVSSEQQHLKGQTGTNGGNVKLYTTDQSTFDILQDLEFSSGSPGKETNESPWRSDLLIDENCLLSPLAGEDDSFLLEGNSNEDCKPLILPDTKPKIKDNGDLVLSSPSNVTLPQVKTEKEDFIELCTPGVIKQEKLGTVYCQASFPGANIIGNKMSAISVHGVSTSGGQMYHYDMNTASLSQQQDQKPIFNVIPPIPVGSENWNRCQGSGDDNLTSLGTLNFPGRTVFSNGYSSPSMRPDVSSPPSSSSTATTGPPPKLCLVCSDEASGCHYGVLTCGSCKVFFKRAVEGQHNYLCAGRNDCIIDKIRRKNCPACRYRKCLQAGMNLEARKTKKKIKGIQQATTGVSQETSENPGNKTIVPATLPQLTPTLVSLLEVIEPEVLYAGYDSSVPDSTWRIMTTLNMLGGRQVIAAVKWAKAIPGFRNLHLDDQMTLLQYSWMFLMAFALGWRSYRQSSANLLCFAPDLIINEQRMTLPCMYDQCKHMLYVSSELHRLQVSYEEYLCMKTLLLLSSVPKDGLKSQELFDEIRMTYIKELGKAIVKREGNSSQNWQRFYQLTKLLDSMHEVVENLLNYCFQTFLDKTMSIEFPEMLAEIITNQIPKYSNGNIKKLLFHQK
Text: U.S. Tox21 Program National Center for Advancing Translational Sciences [NCATS] NIH Chemical Genomics Center [NCGC] U.S. Environmental Protection Agency [EPA] National Institutes of Environmental Health Sciences [NIEHS] National Toxicology Program [NTP] U.S. Food and Drug Administration [FDA] Tox21 Assay Overview: The Glucocorticoid receptor (GR) is one of the members of the nuclear receptor family of ligand-dependent transcription factors. GR plays a critical role in carbohydrate, protein and lipid metabolisms and programmed cell death. CellSensor GR-bla HeLa cell line (Invitrogen) contains a beta-lactamase reporter gene under the control of the glucocorticoid response element stably integrated into HeLa cells, a cervical cancer cell line that expresses glucocorticoid receptor. The activation of the reporter gene under culture conditions can be detected by fluorescence intensity. This cell line has been used to screen the Tox21 10K compound library and to identify the compounds that inhibit the GR signaling.
Tox21 Assay Protocol Summary: The GR-bla HeLa cells were dispensed at 1500 cells/5 ul/well in 1536-well black wall/clear bottom plates using a Multidrop Combi (ThermoFisher Scientific, Waltham, MA) dispenser. After the assay plates were incubated at a 37 C/5% CO2 incubator for 4 hours, 23 nL of compounds dissolved in DMSO, positive controls or DMSO only was transferred to the assay plate by a pintool station (Kalypsys, San Diego, CA), followed by addition of 1 uL of dexamethasone (5 nM, final concentration in the well). The plates were incubated at 37 C for 18 hours. After 1 uL of LiveBLAzerTM B/G FRET substrate was added using a Flying Reagent Dispenser (Aurora Discovery, San Diego, CA), the plates were incubated at room temperature for 2 hours, and fluorescence intensity was measured by an Envision plate reader (PerkinElmer, Shelton, CT).
Potency means the concentration at half of the fitted maximal effect.

| SMILES | Potency |
| --- | --- |
| N#CC(CCc1ccc(Cl)cc1)(Cn1cncn1)c1ccccc1 (stereo not given) | 49 µM (active) |
| CCS(=O)(=O)C(C)(C)S(=O)(=O)CC | inactive |
| CCOC(=O)/C=C(C)/C=C/C[C@@H](C)CCCC(C)C | inactive |
| ClC(Br)Br | inactive |
| Cc1cc(C)nc(Nc2ccccc2)n1 | inactive |
| CC(Cl)(Cl)[N+](=O)[O-] | inactive |
| Cc1ncsc1CCCl | inactive |
| COc1cccc2c1cc([N+](=O)[O-])c1c(C(=O)O)cc3c(c12)OCO3 | 13.8 µM (active) |
| O=[N+]([O-])c1cccc2cccnc12 | inactive |
| CC(C)[N+](=O)[O-] | inactive |
| CCC/C(=N\OCC)C1=C(O)CC(CC(C)SCC)CC1=O (stereo not given) | inactive |
| CCCCc1c(C)nc(NCC)[nH]c1=O | inactive |
| COP(N)(=S)Oc1ccccc1C(=O)OC(C)C (stereo not given) | inactive |
| O=C(Oc1ccc(Br)cc1)N1CCN2CCC1CC2 | inactive |
| CNC(=O)Oc1ccc(N(C)C)c(C)c1 | inactive |
| CC(=O)CC(c1ccc(Cl)cc1)c1c(O)c2ccccc2oc1=O (stereo not given) | inactive |
| CC(C)(C)C(=O)C(Oc1ccc(Cl)cc1)n1cncn1 (stereo not given) | inactive |
| CC1=C(C(=O)Nc2ccccc2)S(=O)(=O)CCO1 | 48.9 µM (active) |
| Cc1cnc[nH]1 | inactive |
| [As]#[In] | inactive |

| SMILES | Potency |
| --- | --- |
| CCc1cc2c(s1)-n1c(C)nnc1CN=C2c1ccccc1Cl | 19 µM (active) |
| CCC(Cl)[N+](=O)[O-] (stereo not given) | inactive |
| CC1(C)COP(Oc2ccccc2)OC1 | inactive |
| COc1ccc2c(c1OC)CN1CCc3cc4c(cc3C1C2)OCO4 (stereo not given) | inactive |
| CCS(=O)(=O)CCSP(=O)(OC)OC | inactive |
| COc1cc(C[C@@H](C)N)c(OC)cc1C | inactive |
| OCCBr | inactive |
| CNC(=O)N(C)c1nc2ccccc2s1 | inactive |
| COc1ccc(C(=O)N2CCCC2=O)cc1 | inactive |
| CCN(CC)C(=O)[C@@H]1C=C2c3cccc4[nH]cc(c34)C[C@H]2N(C)C1 | inactive |
| O=C1OC(=O)C2C1C1(Cl)C(Cl)=C(Cl)C2(Cl)C1(Cl)Cl (stereo not given) | inactive |
| CC1CCC(=O)O1 (stereo not given) | inactive |
| C(CCOCC1CO1)COCC1CO1 (stereo not given) | inactive |
| O=CNC(N1CCN(C(NC=O)C(Cl)(Cl)Cl)CC1)C(Cl)(Cl)Cl (stereo not given) | inactive |
| CCOP(=S)(OCC)Oc1nc(Cl)n(C(C)C)n1 | inactive |
| ClC(Cl)C(Cl)Cl | inactive |
| CCC(C)(C)c1cc(-n2nc3ccccc3n2)c(O)c(C(C)(C)CC)c1 | inactive |
| Nc1cc(Cl)ccc1O | inactive |
| CCOP(=O)(N=C1SCCS1)OCC | inactive |
| COc1cc(OC)nc(NC(=O)NS(=O)(=O)c2ncccc2OCC(F)(F)F)n1 | inactive |
